Reference: PubChem BioAssay (NCATS)
Where “and” joins values, the source holds several entries; their conditions need not be identical. Equal values may be shown once. Records with an inconclusive call do not appear. Calls of active or inactive are those of the source. Calls come from the whole dose curve; as a rule, active = well fitted inhibition curve with a large enough effect; inconclusive = small, poorly fitted or top-dose-only effect; inactive = no such curve, though single readings can be large or run the other way.

Test: qHTS for Inhibitors of the Aldehyde Dehydrogenase Family (ALDH1A2, ALDH1A3, ALDH2, ALDH3A1) (AID 2061307); note: nearly all actives have a fitted effect of over 50% in size; for Potency: test system not described further here
Conditions: ALDH inhibition qHTS; series mostly up to 50.3 µM; activity change, negative = inhibition: at the top concentration
% is set by controls: 0 for no effect and ±100 for the full control effect; potency is the fitted concentration of half-maximal effect.

SMILES	Potency	activity change, negative = inhibition
O=C(Nc1ncc(CN2CCOCC2)s1)c1ccc(-c2cccc([N+](=O)[O-])c2)o1	28.2 µM (active)	
O=C(Nc1cccc(C(F)(F)F)c1)c1ccccc1NCc1cccc(C(F)(F)F)c1		2.71% (inactive)
COc1cccc(NC(=O)c2cc3ccccc3[nH]c2=O)c1		-0.551% [at 34.4 µM] (inactive)
Cc1ccc(NC(=O)Cc2c(C)nn(C)c2C)cc1F	10 µM (active)	
CC(C)C(=O)OCc1ccc(-c2nn(Cc3ccccc3)c3ccccc23)o1		-39.8% (inactive)
CCOc1ccc(NC(=O)Cn2c(=O)n(-c3ccccc3)c(=O)c3ccc(C(=O)NCc4ccc5c(c4)OCO5)cc32)cc1		-39.9% [at 34.4 µM] (inactive)
O=C(Nc1cccc(Oc2ncccn2)c1)c1cccc(C(F)(F)F)c1		-56.3% [at 34.4 µM] (inactive)
Cc1cccc2c1NC(=O)C2(O)CC(=O)c1ccco1 (stereo not given)	0.565 µM (active)	
COc1ccc(-n2ccc(C(=O)NC(C)(C)C)n2)cc1		-40.6% [at 34.4 µM] (inactive)
COc1ccc(C(=O)OCC(=O)Nc2cccc(C(F)(F)F)c2)cc1OC		-19.9% (inactive)
O=C(O)c1ccc(-n2[nH]c(-c3ccccc3)cc2=O)cc1	8.91 µM (active)	
O=C(O)c1csc(-n2[nH]c(-c3cc(F)ccc3F)cc2=O)n1		-23.6% (inactive)
Cc1ccc(-c2ccccc2)n1-c1ccccc1C(=O)O	15.9 µM (active)	
CCOc1ccc(C(=O)NCc2nc(-c3ccc(Cl)cc3)no2)cc1OCC		-0.628% [at 34.4 µM] (inactive)
O=C(Nc1ccc(-c2nnc3n2CCCC3)cc1)Nc1ccccc1Br	8.91 µM (active)	
O=C(O)c1ccnc(-n2cc(Br)cn2)c1		-2.09% (inactive)
Cc1c(P(=S)(c2ccccc2)c2ccccc2)[n+]2ccccc2n1C/C=C/c1ccc(Br)cc1		70.8% (inactive)
COC(=O)c1ccc(CN2CCC(N(CCc3ccccc3)Cc3ccccc3)CC2)cc1		-10.1% (inactive)
O=C(c1cnc(N2CCCCC2)c2ccccc12)N1CCN(c2ccccc2)CC1		2.15% (inactive)
CC(=O)N1CCC(Nc2ncnc3scc(-c4ccccc4)c23)CC1	6.31 µM (active)	

SMILES	Potency	activity change, negative = inhibition
O=C(Nc1nncs1)c1ccn(-c2ccc(F)cc2)n1		0% [at 34.4 µM] (inactive)
Cc1ccc(OCCCn2c(CCN)nc3ccccc32)cc1		31.3% (inactive)
O=Cc1ccc(Sc2ccccn2)o1		3.67% (inactive)
O=[N+]([O-])c1ccc(NC(=S)N=Nc2c(O)[nH]c3ccccc23)cc1	7.12 µM (active)	
CN(C)CCCN1c2ccc([N+](=O)[O-])cc2CCc2cc([N+](=O)[O-])ccc21		-85.5% (inactive)
Cc1ccc(NS(=O)(=O)c2cc(N[C@@H](C)CO)cc3c2NC(=O)CC3)cc1C		-24.9% (inactive)
CC(=O)c1ccc(NC(=O)c2cnn(-c3cccc(F)c3)c2-n2cccc2)cc1		-80.6% [at 34.4 µM] (inactive)
CN(C)c1ccc(NC(=O)c2cn(-c3ccccc3)nn2)cn1		-6.95% [at 34.4 µM] (inactive)
CCOc1ccc(NC(=O)c2ccc(NC(=O)CN3C(=O)N(C)C4(CCCCC4)C3=O)cc2)cc1	7.08 µM (active)	
Oc1ccccc1NCC(O)Cn1ccc2ccccc21 (stereo not given)		-17.6% (inactive)
O=C(CSc1nnc(-c2ccccn2)o1)Nc1ccc2c(c1)OCCO2	11.3 µM (active)	
O=C(Nc1ccn[nH]1)c1ccn(-c2cccc(F)c2)n1		-23.3% [at 34.4 µM] (inactive)
CCN(CC)C(=O)c1ccc(S(=O)(=O)N2CCC(c3nc4ccccc4s3)CC2)cc1		-10.7% (inactive)
CCN1CCC(N(CCc2ccccc2)Cc2ccccc2)CC1		3.29% (inactive)
CCOc1ccc(NCC(=O)Nc2ccc(Cl)cc2C)cc1	2.25 µM (active) and 7.94 µM (active)	
CCN1CCN(C2c3ccccc3-c3ccc(Br)cc32)CC1 (stereo not given)		34.2% (inactive)
CCN(CC)C(=O)c1ccc(Nc2ncnc3sc(C)c(C)c23)cc1	6.31 µM (active)	
O=C(NCc1ccccn1)c1ccc2nnc(-c3ccc(OC(F)(F)F)cc3)n2c1		-20.7% [at 34.4 µM] (inactive)
O=C(O)c1cccc(COc2cccc([N+](=O)[O-])c2)c1	0.269 µM (active)	
Cc1ccn2c(=O)c(C(=O)NC(C)c3ccccc3)c(O)nc2c1 (stereo not given)		-34.8% [at 34.4 µM] (inactive)
